{"source": "the OligoGym collection"}
{"molecular_target": "ZNF548", "assay": "pooled miR-30 sensor sort-seq; sequence = guide strand", "conditions": "shRNA"}
{"sequence": "AATTCCATTGTGCTCAACCAGG", "sensor-assay potency score (higher = more potent)": -1.53}
{"sequence": "TGTCTCACTAGGGTGGACCTTC", "sensor-assay potency score (higher = more potent)": -0.0557}
{"sequence": "TCAACAAATGAATAGCTGCAGG", "sensor-assay potency score (higher = more potent)": -0.782}
{"sequence": "TTCACTAGTGTGAACTGTCTGA", "sensor-assay potency score (higher = more potent)": 0.39}
{"sequence": "TTCTCTGTCCTCTGTGTCCCTG", "sensor-assay potency score (higher = more potent)": -0.777}
{"sequence": "TGTCTAACAAATGTGGAGCTGT", "sensor-assay potency score (higher = more potent)": 0.213}
{"sequence": "TTGTAACCTCTGACACTCCTAC", "sensor-assay potency score (higher = more potent)": -0.158}
{"molecular_target": "ZNF550", "assay": "pooled miR-30 sensor sort-seq; sequence = guide strand", "conditions": "shRNA"}
{"sequence": "ATGAGTTCTGAGCTGCATCTGA", "sensor-assay potency score (higher = more potent)": -0.453}
{"sequence": "TTTACCTTTCTGCATTTCCAAA", "sensor-assay potency score (higher = more potent)": -1.66}
{"sequence": "TCTGTCACCTAGTGAAACCAGA", "sensor-assay potency score (higher = more potent)": -0.609}
{"sequence": "TTCATGGAGAACATCTGCTGAT", "sensor-assay potency score (higher = more potent)": 0.0411}
{"sequence": "TGCTGCATGAGGTACGACCTGC", "sensor-assay potency score (higher = more potent)": -0.586}
{"sequence": "TTCGACATTGACTACACTCATA", "sensor-assay potency score (higher = more potent)": -1.1}
{"sequence": "TTGTGGAGGTCTGTCTCCGGTG", "sensor-assay potency score (higher = more potent)": -1.27}
{"sequence": "TTTCATTCCAGTGTGAACCCTC", "sensor-assay potency score (higher = more potent)": 0.423}
{"sequence": "TGCTGTATGAGTTCTGAGCTGC", "sensor-assay potency score (higher = more potent)": 0.178}
{"sequence": "TTGAGGTTGAAGATTCCAGAGT", "sensor-assay potency score (higher = more potent)": -1.04}
{"sequence": "ATTCATGGAGAACATCTGCTGA", "sensor-assay potency score (higher = more potent)": -0.38}
{"sequence": "TTGAGCTCTGGCTAAAGGCTTT", "sensor-assay potency score (higher = more potent)": -0.685}
{"molecular_target": "ZNF583", "assay": "pooled miR-30 sensor sort-seq; sequence = guide strand", "conditions": "shRNA"}
{"sequence": "TTCTCCAACATCACTTTCCTGT", "sensor-assay potency score (higher = more potent)": 0.0692}
{"sequence": "TACCTCTTGACTTCCCAGCTGG", "sensor-assay potency score (higher = more potent)": 0.168}
{"sequence": "TTCGGTAACTTTTCTTTTGTGG", "sensor-assay potency score (higher = more potent)": 0.115}
{"sequence": "TTTCTTTTGTGGTTCATGCTTA", "sensor-assay potency score (higher = more potent)": 0.129}
{"sequence": "TTCTTCATATGTCTCTTGCTTT", "sensor-assay potency score (higher = more potent)": -0.61}
{"sequence": "TATAACTAAGATGTCTTGCTCC", "sensor-assay potency score (higher = more potent)": 0.322}
{"sequence": "TTTTACATTCTTTACACTGATA", "sensor-assay potency score (higher = more potent)": -0.826}
{"sequence": "TTTCTTTTCTACATAGACTTTC", "sensor-assay potency score (higher = more potent)": -0.596}
{"sequence": "TTTTCTACATAGACTTTCCTAT", "sensor-assay potency score (higher = more potent)": -0.369}
{"sequence": "TTTTTTACATTCTTTACACTGA", "sensor-assay potency score (higher = more potent)": 0.132}
{"sequence": "TTGACTAAGATGTACCTCTTGA", "sensor-assay potency score (higher = more potent)": 0.141}
{"sequence": "TATATCAAAGATTGTATCCTGG", "sensor-assay potency score (higher = more potent)": 0.513}
{"molecular_target": "ZNF592", "assay": "pooled miR-30 sensor sort-seq; sequence = guide strand", "conditions": "shRNA"}
{"sequence": "TTGAAGACCATTTCACAGGAGC", "sensor-assay potency score (higher = more potent)": -0.241}
{"sequence": "ATTCTCTCTAGTCTCCATGGGC", "sensor-assay potency score (higher = more potent)": -0.404}
{"sequence": "TTTAGAACTCTCTTTAGTGGGC", "sensor-assay potency score (higher = more potent)": 0.465}
{"sequence": "TTGTCCTCTGGAAATGTGCAGC", "sensor-assay potency score (higher = more potent)": -0.92}
{"sequence": "TTCTGCACGAACAAGAGTGGGC", "sensor-assay potency score (higher = more potent)": -0.174}
{"sequence": "TAATGTGGTCTTTCTCCGCTTC", "sensor-assay potency score (higher = more potent)": -0.0177}
{"sequence": "TTGTTGAAGACCATTTCACAGG", "sensor-assay potency score (higher = more potent)": -0.934}
{"sequence": "TGATGCAGCAACACTGTGGGGG", "sensor-assay potency score (higher = more potent)": 0.194}
{"sequence": "TTTGTCATGCTCTCGTCCCCTT", "sensor-assay potency score (higher = more potent)": -0.419}
